Values joined by “and” are separate entries in the source; they are usually repeats but may differ in a detail not shown here. Equal values may be shown once. The campaign covered roughly 5,500 compounds. About 2,000 (36%) were called active. About 18% were inconclusive and are not listed. No stated cut-off is given here; in the data, active means normalized growth mostly below about 0.91 (no sharp cut-off); inconclusive means no clear call, values can overlap the other calls; inactive means mostly above about 0.92. This is one part of the list.
Assay: chemical genetic growth profiling, strain panel (AID 1159580);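 further: tested at 20 µM; growth read once vehicle control cultures reached saturation at 30 °C; 1 = growth at the plate median or of vehicle wells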
Conditions: S. cerevisiae deletion strains, growth OD

Measured: normalized growth

C[N+]12CCC(CC1)C(OC(=O)C(O)(c1ccccc1)c1ccccc1)C2 (configuration not stated)
inactive: locus YAL013W, strain DEP1, stronger effect = lower value 0.995 | locus YAL021C, strain ccr4, stronger effect = lower value 0.983 | locus YAL026C, strain drs2, stronger effect = lower value 1.01 | locus YAL030W, strain snc1, stronger effect = lower value 0.985 | locus YBL061C, strain skt5, stronger effect = lower value 0.968 | locus YBR009C, strain hhf1, stronger effect = lower value 0.989 | locus YBR021W, strain FUR4, stronger effect = lower value 0.99 | locus YBR023C, strain chs3, stronger effect = lower value 0.987 | locus YBR171W, strain sec66, stronger effect = lower value 0.957 | locus YBR229C, strain ROT2, stronger effect = lower value 0.989 | locus YBR231C, strain swc5, stronger effect = lower value 0.995 | locus YBR279W, strain paf1, stronger effect = lower value 0.985 | locus YCL011C, strain gbp2, stronger effect = lower value 0.951 | locus YCL016C, strain dcc1, stronger effect = lower value 0.956 | locus YCL029C, strain bik1, stronger effect = lower value 0.956 | locus YCL061C, strain MRC1, stronger effect = lower value 0.992 | locus YCL069W, strain vba3, stronger effect = lower value 0.998 | locus YCR088W, strain abp1, stronger effect = lower value 0.984 | locus YDL005C, strain med2, stronger effect = lower value 0.974 | locus YDL035C, strain GPR1, stronger effect = lower value 1.03 | locus YDL040C, strain nat1, stronger effect = lower value 0.993 | locus YDL074C, strain BRE1, stronger effect = lower value 0.975 | locus YDL101C, strain DUN1, stronger effect = lower value 0.975 | locus YDL134C, strain PPH21, stronger effect = lower value 0.981 | locus YDL185W, strain tfp1, stronger effect = lower value 0.974 | locus YDL192W, strain arf1, stronger effect = lower value 0.992 | locus YDR001C, strain nth1, stronger effect = lower value 0.978 | locus YDR069C, strain doa4, stronger effect = lower value 0.982 | locus YDR101C, strain arx1, stronger effect = lower value 0.971 | locus YDR137W, strain rgp1, stronger effect = lower value 0.975 | locus YDR150W, strain NUM1, stronger effect = lower value 0.996 | locus YDR159W, strain sac3, stronger effect = lower value 1.01 | locus YDR162C, strain NBP2, stronger effect = lower value 1 | locus YDR195W, strain ref2 0.983 | locus YDR297W, strain sur2, stronger effect = lower value 0.976 | locus YDR318W, strain mcm21, stronger effect = lower value 0.975 | locus YDR334W, strain swr1, stronger effect = lower value 0.938 | locus YDR335W, strain msn5, stronger effect = lower value 0.971 | locus YDR388W, stronger effect = lower value 0.984 | locus YDR392W, strain spt3, stronger effect = lower value 0.922 | locus YDR502C, strain sam2, stronger effect = lower value 0.987 | locus YEL003W, strain gim4, stronger effect = lower value 0.987 | locus YEL037C, strain rad23, stronger effect = lower value 0.988 | locus YEL061C, strain CIN8 (second series), stronger effect = lower value 0.987 | locus YEL061C, strain CIN8, stronger effect = lower value 0.993 | locus YER015W, strain faa2, stronger effect = lower value 0.987 | locus YER016W, strain bim1, stronger effect = lower value 0.989 | locus YER110C, stronger effect = lower value 0.975 | locus YER111C, strain swi4, stronger effect = lower value 0.987 | locus YER155C, strain BEM2 (second series), stronger effect = lower value 1.01 | locus YER155C, strain BEM2, stronger effect = lower value 0.983 | locus YER167W, strain BCK2, stronger effect = lower value 0.992 | locus YFR010W, strain ubp6, stronger effect = lower value 0.981 | locus YGL078C, strain dbp3, stronger effect = lower value 0.992 | locus YGL086W, strain mad1, stronger effect = lower value 1 | locus YGL167C, strain pmr1, stronger effect = lower value 0.976 | locus YGL173C, strain kem1, stronger effect = lower value 0.974 | locus YGL227W, strain vid30, stronger effect = lower value 0.979 | locus YGL240W, strain doc1, stronger effect = lower value 0.981 | locus YGL248W, strain PDE1, stronger effect = lower value 0.99 | locus YGL253W, strain hxk2, stronger effect = lower value 0.966 | locus YGR078C, strain PAC10, stronger effect = lower value 0.983 | locus YGR135W, strain pre9, stronger effect = lower value 0.971 | locus YGR229C, strain SMI1, stronger effect = lower value 1 | locus YGR252W, strain gcn5, stronger effect = lower value 1.09 | locus YHR013C, strain ard1, stronger effect = lower value 0.962 | locus YHR027C, strain rpn1, stronger effect = lower value 0.974 | locus YHR030C, strain SLT2, stronger effect = lower value 0.988 and 0.977 | locus YHR079C, strain IRE1 (second series), stronger effect = lower value 0.97 | locus YHR079C, strain IRE1, stronger effect = lower value 1 | locus YHR094C, strain hxt1, stronger effect = lower value 0.982 | locus YHR129C, strain ARP1, stronger effect = lower value 0.99 | locus YHR142W, strain chs7, stronger effect = lower value 0.944 | locus YHR200W, strain rpn10, stronger effect = lower value 0.979 | locus YIL066C, strain RNR3, stronger effect = lower value 0.983 | locus YIL073C, strain SPO22, stronger effect = lower value 0.972 | locus YIL125W, strain kgd1, stronger effect = lower value 0.994 | locus YIR030C, strain dcg1, stronger effect = lower value 0.971 | locus YJL092W, strain hpr5, stronger effect = lower value 0.985 | locus YJL095W, strain BCK1 (second series), stronger effect = lower value 0.981 | locus YJL095W, strain BCK1, stronger effect = lower value 0.967 and 0.963 | locus YJL115W, strain asf1, stronger effect = lower value 0.968 | locus YJL129C, strain trk1, stronger effect = lower value 0.974 | locus YJL134W, strain LCB3, stronger effect = lower value 0.994 | locus YJL154C, strain vps35, stronger effect = lower value 0.98 | locus YJL164C, strain tpk1, stronger effect = lower value 0.979 | locus YJL166W, strain qcr8, stronger effect = lower value 0.95 | locus YJL168C, strain set2, stronger effect = lower value 0.984 | locus YJL187C, strain SWE1 (second series), stronger effect = lower value 0.974 | locus YJL187C, strain SWE1, stronger effect = lower value 0.988 | locus YJR043C, strain POL32, stronger effect = lower value 0.99 | locus YJR066W, strain TOR1, stronger effect = lower value 0.987

— PubChem BioAssay AID1159580 (chemical genetic matrix, 2015)
